Here are results for 72 molecules from PubChem BioAssay AID1454 (National Center for Advancing Translational Sciences (NCATS), 2008).

The campaign covered roughly 130,000 compounds. About 550 (0.42%) were called active. Not shown: some 4% with an inconclusive outcome. The call rests on the fitted dose curve; in most records, active means well fitted inhibition curve with a large enough effect; inconclusive means small, poorly fitted or top-dose-only effect, or effect the other way; inactive means flat fitted curve, though single readings scatter. The entries come from a sample that favours actives as a whole.
Potency means the concentration at half of the fitted maximal effect.

The experiment in a line: qHTS Assay for Inhibitors of the ERK Signaling Pathway using a Homogeneous Screening Assay; Stimulation with EGF. Further: nearly all actives have a fitted effect of over 55% in size.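 On activity change, negative = inhibition: plate controls were stimulated vehicle wells for no effect and unstimulated vehicle basal for full effect.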 As to conditions: HEK293-V1b, EGF-stimulated phospho-ERK AlphaScreen; series mostly up to 11.5 µM; activity change, negative = inhibition: at the top concentration. The procedure, abridged: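 In this qHTS, HEK293 cells with stable type-1 vasopressin (V1b) receptor were exposed to compound at 37C for 30 min, stimulated 5 min with EGF at 25 nM, lysed, and probed for phospho-ERK by AlphaScreen.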
In general terms: qHTS replaces the single test concentration by a dilution series.
As to `COc1ccc(NC(=O)N2CCC(Cc3ccccc3)CC2)cc1`, the “activity change, negative = inhibition” value is -15.1% (inactive). Still for that read-out and setting: under `Cc1cc(=O)oc2c(C(=O)c3ccccc3)c(OCC(N)=O)ccc12` stands 1.12% [at 57.5 µM] (inactive); under `O=C(COC(=O)c1ccc(Cl)nc1)NCc1cccs1`, -3.16% (inactive); under `CCOC(=O)c1c(C)[nH]c2c1-c1ccccc1C(=O)C2=O`, -6.6% (inactive). For `CCNc1nc(-c2cc3ccccc3o2)cs1`, the “activity change, negative = inhibition” value is -4.57% (inactive). Take `CCOC(=O)C1=C(c2ccc(OC)cc2)C(=O)c2ccccc2C1=O`: the Potency was 31.6 µM (active).

In the case of `CCN(CC)S(=O)(=O)c1ccc(OC(C)C)c(N)c1`, the “activity change, negative = inhibition” value is 2.99% (inactive). With `CC(CO)NCC12CC3CC(CC(C3)C1)C2` (configuration not stated), the “activity change, negative = inhibition” value is -23.6% (inactive).

With `CC1(C)CC(=O)C(CC(=O)N2CCC(Cc3ccccc3)CC2)C(=O)C1`, the “activity change, negative = inhibition” value was 1.38% (inactive). With `CSc1ccc(CN(C)CC(=O)NCc2ccc(F)cc2)cc1`, the “activity change, negative = inhibition” value was -3.97% (inactive).

Take `Cc1[nH]n(C)c(=O)c1N=Nc1ccc(S(C)(=O)=O)cc1`: the “activity change, negative = inhibition” value is -9.46% [at 57.5 µM] (inactive). Take `COc1ccccc1Cn1c(CO)nc2ccccc21`: the “activity change, negative = inhibition” value was -2.95% [at 57.5 µM] (inactive).

On to `CC(=O)Nc1cccc(-c2nc3ccccc3s2)c1C`, for which the “activity change, negative = inhibition” value was -1.53% (inactive).

Take `COc1ccc(/C=C/c2nnc(NC(=O)C(C)C)s2)cc1`: the “activity change, negative = inhibition” value is 1.71% [at 57.5 µM] (inactive). Same read-out and setting: the same measure for `COCCN(CCOC)C(=S)Nc1ccccc1Cl`: 24.8% (inactive). Same read-out and setting: under `O=C(NCC(=O)N(CC1CCCO1)C(C(=O)NC1CCCCC1)c1ccccc1)c1ccco1` (configuration not stated) stands -4.65% (inactive); under `CCN(CC)CCn1cnc2c1c(=O)n(CCOC(=O)c1cc(OC)c(OC)c(OC)c1)c(=O)n2C`, 10.5% [at 57.5 µM] (inactive); under `Oc1ccc(N=Cc2c(O)ccc3ccccc23)cc1`, -7% [at 57.5 µM] (inactive). Same read-out and setting: the same measure for `COc1ccc(/C=C/C(=O)Nc2ccc(C)cc2)cc1S(=O)(=O)N1CCOCC1`: -5.96% [at 57.5 µM] (inactive); for `NS(=O)(=O)c1ccc(NC(=O)COC(=O)c2ccco2)cc1`: 10.8% (inactive); for `OCCC1CN(Cc2ccc3nsnc3c2)CCN1C1CCCCC1` (configuration not stated): -6.33% [at 57.5 µM] (inactive).

`COC(=O)C1=C(N)Oc2cc(C)[nH]c(=O)c2C1c1ccc(Cl)cc1` (configuration not stated): the “activity change, negative = inhibition” value was -16.6% [at 57.5 µM] (inactive). Regarding `O=C(O)c1cccnc1Sc1ncnc2sc3c(c12)CCC3`, the “activity change, negative = inhibition” value was -13.3% [at 57.5 µM] (inactive). On the same count and under the same terms, the same measure for `O=C(NNC(=O)c1cnccc1C(F)(F)F)c1ccc(Cl)cc1`: -8.71% [at 57.5 µM] (inactive); for `N#C/C(=C\N1CCOCC1)S(=O)(=O)c1ccc(Cl)cc1`: -6.91% [at 57.5 µM] (inactive). Turning to `O=C(NCc1ccco1)C(=O)c1cn(CC(=O)N2CCCCCC2)c2ccccc12`, the “activity change, negative = inhibition” value was -3.82% (inactive).

Regarding `COc1ccc(OC)c(NC(=O)N[C@H](Cc2ccccc2)C(=O)NN)c1`, the “activity change, negative = inhibition” value is 2.4% [at 57.5 µM] (inactive). In the case of `CCC(=O)OCCNc1nc(-c2ccccc2)nc2ccccc12`, the “activity change, negative = inhibition” value was 8.44% (inactive).

Regarding `O=c1oc2ccccc2cc1-c1csc(Nc2ccc(O)cc2)n1`, the Potency was 39.8 µM (active). As to `O=C1CC2(CC(c3ccc(Cl)cc3)=NO2)C(=O)N1c1ccccc1` (configuration not stated), the “activity change, negative = inhibition” value is -1.21% [at 57.5 µM] (inactive).

With `N#C/C(=C/c1ccc(N2CCOCC2)o1)C(=O)N1CCOCC1`, the “activity change, negative = inhibition” value is 11.4% (inactive). Same read-out and setting: the same measure for `N#C/C(=C/c1ccc(-c2ccccc2[N+](=O)[O-])o1)C(=O)NCCN1CCCCC1`: -4.68% [at 57.5 µM] (inactive). For `CC(=O)Nc1ccc(NC(=O)CSc2ncnc3c2cnn3Cc2ccccc2)cc1`, the “activity change, negative = inhibition” value was 10.3% [at 57.5 µM] (inactive). As for `NCCCCCC(=O)N/N=C/c1ccc2nccnc2c1`, the “activity change, negative = inhibition” value was -2.5% [at 57.5 µM] (inactive).

As for `N#C/C(=C\c1ccccc1C(F)(F)F)C(=O)Nc1ccccc1F`, the “activity change, negative = inhibition” value is -4.8% (inactive). With `O=S(=O)(Nc1n[nH]c(C(F)(F)F)n1)c1ccccc1`, the “activity change, negative = inhibition” value was -7.29% [at 57.5 µM] (inactive). For the molecule `NC(=O)COc1ccc(NC(=O)c2ccccc2-c2ccccc2)cc1`, the “activity change, negative = inhibition” value is -15.3% (inactive). For `CC1CCc2c(nc3ncnn3c2Nc2ccc(OC(F)(F)F)cc2)C1` (configuration not stated), the “activity change, negative = inhibition” value was -15.3% (inactive). The same measure, in the same setting: the same measure for `CN(c1ccccc1)S(=O)(=O)c1ccc(Cl)c(C(=O)OCC(=O)N2CCOCC2)c1`: -4.38% (inactive). For `CCS(=O)(=O)c1ccc(O)c(NC(=O)COc2ccc(Cl)cc2)c1`, the “activity change, negative = inhibition” value was -0.946% (inactive). Turning to `CC1(C)OC(=O)C(=CSc2ccc(C(C)(C)C)cc2)C(=O)O1`, the “activity change, negative = inhibition” value was -2.11% (inactive). Regarding `CC1=NNC(=O)C1CCC(=O)N/N=C(\C)c1ccc(Cl)cc1` (configuration not stated), the “activity change, negative = inhibition” value was -12.6% [at 57.5 µM] (inactive).

With `COC(=O)c1ccccc1NC(=S)NC(=O)c1ccccc1F`, the “activity change, negative = inhibition” value was -0.514% (inactive). `CCCc1nc2c(c(=O)c3ccccc3n2C)c(=O)n1-c1cc(C)cc(C)c1`: the “activity change, negative = inhibition” value was 2.8% [at 57.5 µM] (inactive). Take `COc1ccc(N=Nc2ccc(O)c(P(=O)(c3ccccc3)c3ccccc3)c2)cc1`: the “activity change, negative = inhibition” value is -14.3% [at 57.5 µM] (inactive). Still for that read-out and setting: the same measure for `O=C(NNC(=S)NC(=O)c1cn(-c2ccccc2)nc1-c1ccccc1)c1ccncc1`: -5.14% [at 57.5 µM] (inactive); for `CCCn1c(NC(=O)C23CC4CC(CC(O)(C4)C2)C3)nc2ccccc21`: 0.399% (inactive); for `O=C(CN1CCCCC1)Nc1ccccc1Cl`: -9.35% (inactive).

In the case of `COc1cc2nc(Cl)nc(NCCO)c2cc1OC`, the “activity change, negative = inhibition” value is 1.73% [at 57.5 µM] (inactive).

Take `O=C(NNC(=O)c1ccccc1[N+](=O)[O-])Nc1ccccc1C(F)(F)F`: the “activity change, negative = inhibition” value is -11% (inactive). Same read-out and setting: the same measure for `CC(=O)Nc1ccc(S(=O)(=O)Nc2nc(-c3ccc(C(C)(C)C)cc3)cs2)cc1`: -2.35% (inactive). For `CN(C)c1cc2c(Nc3ccc4c(cnn4Cc4ccccc4)c3)ncnc2cn1`, the Potency is 2.82 µM (active). Take `O=C(CSc1nc2ccccc2s1)Nc1ccc(C(=O)O)cc1`: the “activity change, negative = inhibition” value was 8.22% [at 57.5 µM] (inactive).

As to `Cc1ccc(N/C=C/C(=O)c2ccccc2)cc1C`, the “activity change, negative = inhibition” value was 2.85% (inactive). Same read-out and setting: under `Cc1cc(C)c2c(NC(=O)C3CC3)nn(C)c2n1` stands 0.186% (inactive); under `COc1ccc(C(=O)N/N=C2\CCS(=O)(=O)c3ccc(F)cc32)cc1OC`, -0.3% [at 57.5 µM] (inactive).

In the case of `O=C1CN(C(=O)CN2C(=O)NC3(CCCCC3)C2=O)c2ccccc2N1`, the “activity change, negative = inhibition” value was 0.303% (inactive).

In the case of `CC(=O)Nc1ccc(-c2csc(NC(=O)Nc3ccccc3)n2)cc1`, the Potency was 25.1 µM (active). Regarding `C=C(C)c1cccc(C(C)(C)NC(=O)NCCN(CC)CC)c1`, the “activity change, negative = inhibition” value is -3.89% (inactive).

As for `CN1CCN(/N=C2/C(=O)Nc3ccc([N+](=O)[O-])cc32)CC1`, the “activity change, negative = inhibition” value was -4.33% (inactive). Turning to `O=C(Nc1cc(Cl)cc(Cl)c1)C(NCCCO)c1ccccc1` (configuration not stated), the “activity change, negative = inhibition” value is 7.53% (inactive).

Take `O=C(COc1ccc(Cl)cc1[N+](=O)[O-])N1CCCCC1`: the “activity change, negative = inhibition” value is -19.8% (inactive). Still for that read-out and setting: under `CCN(CC)CCNC(=O)c1ccc(NS(=O)(=O)c2ccc3c(c2)OCCO3)cc1` stands -2.24% (inactive); under `Cc1ccc(S(=O)(=O)N(C)C)cc1NC(=O)c1n[nH]c(=O)c2ccccc12`, -4.99% [at 57.5 µM] (inactive). Still for that read-out and setting: the same measure for `Cc1ccc(S(=O)(=O)N2CCN(C(=O)c3cccs3)CC2)cc1`: -8.75% (inactive).

For `COCCCNC(NC(=O)c1ccc(OC)cc1)C(Cl)(Cl)Cl` (configuration not stated), the “activity change, negative = inhibition” value is 7.85% (inactive). On to `Cc1nn(-c2ccccc2)c(Cl)c1/C=C/C(=O)c1ccc(O)cc1`, for which the Potency is 15.8 µM (active). Consider `COc1cccc(N2CC(C(=O)Nc3c(C)cccc3C)CC2=O)c1` (configuration not stated), for which the “activity change, negative = inhibition” value is -8.02% (inactive).

On to `O=C(O)c1n[nH]nc1-c1ccccc1`, for which the “activity change, negative = inhibition” value was -3% (inactive).

In the case of `Cn1nc(C(F)(F)F)cc1-c1ccc(/C=C(\C#N)C(=O)c2cccc(C(F)(F)F)c2)s1`, the “activity change, negative = inhibition” value is -4.59% [at 57.5 µM] (inactive). The same measure, in the same setting: the same measure for `O=C(/C=C/c1ccc2c(c1)OCO2)NCc1cn2cc(Cl)ccc2n1`: -5.35% (inactive).

As for `O=C(CCCNS(=O)(=O)c1cccc2nsnc12)NCCN1CCN(c2ccccc2F)CC1`, the “activity change, negative = inhibition” value was -6.43% (inactive).
